Source: PubChem BioAssay (National Center for Advancing Translational Sciences (NCATS))
IL1B secr inh = blocks inflammasome-driven IL-1 beta release. AID 743279. THP-1 LPS/ATP IL-1B secretion, AlphaLISA, 16 h; active compounds read low. hit rate 4.7% among 360,000. activity change, % at 57.5 µM; in the data active = activity change below about -50%; inconclusive = mostly about -30% to -49%
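THP-1 cells pretreated 1 hr with compounds (up to 57.5 uM final), then stimulated with LPS (250 ng/mL final) plus ATP (1.25 mM final); secreted IL-1B measured by AlphaLISA after 16 hr, decreased signal indicating inhibition.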
RORgamma inh = blocks mouse ROR gamma transcriptional activity; P51450; Drosophila S2 Gal4-RORgamma UAS-luciferase reporter, 20 h; Potency, µM (series often up to 53.6 µM), hits mostly inhibitors; hit rate 5.4% among 310,000; AID 2551; also: nearly all actives have a fitted effect of over 60% in size
Target sequence (P51450 whole entry, looked up, the tested form may be a part): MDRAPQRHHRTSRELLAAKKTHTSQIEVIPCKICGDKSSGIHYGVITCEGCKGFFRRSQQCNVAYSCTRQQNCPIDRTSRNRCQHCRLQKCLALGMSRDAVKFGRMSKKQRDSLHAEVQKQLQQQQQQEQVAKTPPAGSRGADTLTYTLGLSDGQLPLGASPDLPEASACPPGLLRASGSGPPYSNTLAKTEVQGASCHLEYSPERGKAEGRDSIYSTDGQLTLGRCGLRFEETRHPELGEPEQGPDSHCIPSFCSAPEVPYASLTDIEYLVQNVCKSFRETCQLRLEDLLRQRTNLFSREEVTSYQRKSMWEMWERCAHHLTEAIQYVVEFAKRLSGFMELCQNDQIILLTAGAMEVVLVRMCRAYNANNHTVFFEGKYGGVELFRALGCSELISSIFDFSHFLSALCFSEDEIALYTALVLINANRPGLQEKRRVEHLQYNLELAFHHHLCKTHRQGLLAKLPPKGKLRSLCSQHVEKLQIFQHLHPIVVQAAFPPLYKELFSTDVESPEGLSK
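Stably transfected Drosophila Schneider cells are the test system, with ROR gamma fused to Gal4 and luciferase under UAS control; luminescence is read after 20 hr of 700 uM copper sulfate induction at ambient temperature.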
SW480 rerep = inducers of DNA re-replication in SW480 colon cancer cells | SW480 DNA re-replication, Hoechst DNA content imaging, 48 h | Potency, µM (series often up to 46.1 µM), usual class: activators | hit rate 1.8% among 340,000; also: nearly all actives have a fitted effect of over 55% in size
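First, 250 cells per well were seeded. Next, compound or vehicle (23 nL) was pinned in, plates sat 48 hr at 37 C. Finally Hoechst was added for 40 min before fluorescence scanning.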
MCF10A rerep = inducers of DNA re-replication in MCF 10A breast cells; MCF 10A DNA re-replication, Hoechst nuclear intensity, 48 h; Potency, µM (series often up to 46.1 µM), hits mostly activators; hit rate 2.9% among 350,000; also: nearly all actives have a fitted effect of over 50% in size
Gal4-VP16 FLuc = inhibits Gal4-VP16 luciferase reporter, ROR gamma counter-screen; Drosophila S2 Gal4-VP16 UAS-luciferase, luminescence, 20 h; Potency, µM (top dose mostly 53.6 µM), hits mostly inhibitors; hit rate 3.5% among 310,000; AID 2546;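 also: Gal4-VP16 expression switched on by copper sulfate through the metallothionein promoter; nearly all actives have a fitted effect of over 50% in size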
Numbers stand for hits; n = inactive; u = inconclusive; x = no result given; [ ] = remark or other dose. Shown are actives, neighbours in structure and some others; about 11% of the full set was active somewhere. Unless noted, calls follow the shape of the dose curve; as a rule, active = well fitted curve in the direction sought with a large enough effect; inconclusive = small, poorly fitted or top-dose-only effect, or another doubt; inactive = no such curve, though single readings can be large; an effect the other way counts as inactive or inconclusive.

SMILES | IL1B secr inh | RORgamma inh | SW480 rerep | MCF10A rerep | Gal4-VP16 FLuc
CC(C)(C)C(=O)Nc1nnc(SCc2ccc(F)cc2)s1 | n | u | n | n | n
COc1cccc(NC(=S)N(Cc2ccccn2)Cc2ccccc2Cl)c1 | u | 6.3µM | n | n | u
COC(=O)C=CC(=NNc1ccccc1)c1ccccc1 | n | x | u | 18µM | x
CCCC1=NN2C(=N)/C(=C\c3ccc(OCCOc4ccc(NC(C)=O)cc4)c(OC)c3)C(=O)N=C2S1 | n | n | n | n | n
O=c1c2ccccc2sc2c(CO)ccc(NCCN3CCCCC3)c12 | -101.3 | x | u | n | x
COc1ccc(NC(=O)N(C)C[C@H]2OCCCC[C@@H](C)Oc3ccc(N(C)C)cc3C(=O)N([C@H](C)CO)C[C@@H]2C)cc1 | n | x | x | x | x
CCc1nc(SCC(=O)N2CCCC2)c2ccccc2n1 | -94 | n | n | n | n
Nc1c(S(=O)(=O)c2ccccc2)c2nc3ccccc3nc2n1Cc1ccco1 | n | u | u | u | u
COCc1ccc(CN2CCC(C(=O)Nc3cccc(-c4cccc(Cl)c4)c3)CC2)o1 | -97 | 18µM | u | u | 8.9µM
CC(C)(C)CCN1CCC(CN2CCNC(=O)C2=O)CC1 | n | x | n | n | x
COc1cc2sc(-c3ccc(S(C)(=O)=O)cc3)c(C(=O)NCc3ccc(C)o3)c2cc1OC | n | x | n | n | x
CC1CCCCC1NC(=O)CCCCCn1c(=S)[nH]c2ccsc2c1=O (centres undefined) | n | 11µM | n | n | u
Cc1nc2ccc(-c3nc4cc(N)ccc4o3)cc2[nH]1 | n | 15.8µM | n | n | u
CC1(C)C(=O)Nc2ccccc2N1C(=O)COC(=O)c1ccc(NC(N)=O)cc1 | n | x | n | n | x
CCOC(=O)N1CCN(C(=O)C[C@@H]2C[C@@]3(C(=O)OC)CCCCC=C3N(Cc3ccccc3)C2=O)CC1 | n | x | x | x | x
CC(=O)Nc1cc(C)nn1-c1nc(C)cc(C)n1 | n | u | n | n | n
Nc1ccccc1N=Nc1ccccc1N | n | 10µM | n[9.22 µM] | n | u
Cc1cc(NC(=O)Nc2ccc3c(ccn3C)c2)sn1 | -100.2 | u | n | n | n
CCC(=O)NC(c1cc(Cl)c2cccnc2c1O)C1CC1 (centres undefined) | x | x | n[9.22 µM] | n | x
Cc1ccc(-c2cc(C(=O)N3CCCc4ccccc43)c3ccccc3n2)cc1 | n | n | u | 21µM | n
COc1cc([C@@H]2c3cc4c(cc3[C@@H](O)[C@@H](CO)[C@@H]2CO)OCO4)cc(OC)c1O[Si](C)(C)C(C)(C)C | x | n | x | x | n
COc1ccc(S(=O)(=O)Oc2cccc(/C=N/N=C3/NC(=O)C(CC(=O)O)S3)c2)cc1 (centres undefined) | n | n | 6.51µM | n | n
CSc1cccc(CN2CCC(Oc3ccc(C(=O)N4CCCCC4)cc3)CC2)c1 | -87.9 | n | u | n | n
O=C(/C(=C/c1ccc(Cl)cc1)c1nc2ccccc2[nH]1)c1cccs1 | -112 | 3.2µM | u | 5.2µM | u
C=C(C)COc1ccc(-c2nc(N)ncc2Oc2ccccc2OC)c(O)c1 | -62 | n | u | u | n
SMILES | IL1B secr inh | RORgamma inh | SW480 rerep | MCF10A rerep | Gal4-VP16 FLuc
COc1ccc(/C=N/Nc2ncc(-c3ccccc3)cn2)c(OC)c1 | n | u | u | u | u
O=C(Nc1ccc(NC(=S)NC(=O)c2cccs2)cc1)c1ccco1 | n | 11.2µM | n | n | n
CN1CCC(=NNC(=O)c2cc(-c3ccc(Cl)cc3)n[nH]2)CC1 | n | n | n | 18.4µM | n
Cc1cc(C)c2c(=O)c3c(oc2c1)C(=O)N(CCO)C3c1cccc(O)c1 (centres undefined) | -58 | n | n | n | u
Cc1ccc(OCC(O)CN2CCC(Cc3ccccc3)CC2)c(C)c1 (centres undefined) | -53.9 | n | u | u | n
Cc1ccc(NC2=CC(=O)CC(c3ccc(Cl)cc3)C2)cc1 (centres undefined) | n | u | n | n | u
